Source: PubChem BioAssay
TGFb inhibitor: inhibitors of TGF-b signaling | AID 588855 | 410,000 compounds, 1.2% hits | Potency, µM (top dose mostly 46.1 µM), without a hit: at the highest dose activity, negative = inhibition, most hits filed as inhibitors | HepG2 CAGA-GFP TGF-b/SMAD3 reporter, GFP fluorescence, 18 h; TGF-beta stimulated, 500 pg/mL final; note: % is set by controls: 0 for no effect and ±100 for the full control effect; nearly all actives have a fitted effect of over 65% in size
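TGF-beta reporter screen: HEPG2 CAGA-GFP, 1% FBS, 500 pg/mL TGF-beta final, 18 h; per-cell GFP summed per well; curves fitted and categorized by class.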
HepG2 tox: kills HepG2 cells in TGF-b inhibitor counter-screen. HepG2 CAGA-GFP viability, ATP luminescence, 18 h. 410,000 compounds, 0.76% hits. AID 588856. Potency, µM (highest dose often 46.1 µM), for the others: at the top dose activity change, negative = cytotoxicity, actives largely listed as cytotoxic
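CellTiter-Glo luminescence gave cytotoxicity after 18 hours at 37 degrees C. The cells were HepG2 CAGA-GFP in 1% FBS DMEM, stimulated with 500 pg/mL TGF-beta after compound addition. %Activity was normalised to no-cell wells (complete cell-killing) and DMSO (no toxicity), and curves were fitted and classified.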
HT1080-NT tox: kills 2HG-producing HT-1080-NT fibrosarcoma cells; HT-1080-NT fibrosarcoma viability, CellTiter-Glo ATP luminescence, 48 h; Potency, µM (titrated, usually from 46.1 µM), for the others: at the highest dose activity, negative = less viability, usual class: cytotoxic; 360,000 compounds, 1.6% hits; AID 686970;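 note: NT is the 2HG producing partner of a matched IDH1 knockdown line; 0% = DMSO-treated cells and -100% = media-only wells without cells; nearly all actives have a fitted effect of over 55% in size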
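Compounds were tested in concentration-response format on HT-1080-NT cells for 48 hours at 37 degrees C. Cell viability came from CellTiter-Glo luminescence; curves were classified by r2, response magnitude and activity.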
HT1080 IDH1KD tx: toxicity to HT-1080 IDH1 knockdown cells (counter line); Potency, µM (doses to about 46.1 µM), for the others: at the highest dose activity, negative = toxicity, usual class: cytotoxic; 360,000 compounds, 2% hits; HT-1080 IDH1 knockdown viability, ATP luminescence, 48 h;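 note: 0% = DMSO wells and -100% = cell-free medium wells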
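Using the IDH1-knockdown HT-1080 line run in the same batch and compound series as the NT line, viability after 48 h at 37 °C was determined by CellTiter-Glo luminescence and expressed as % activity.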
TDP1 cell CPT: growth inhibition of DT40 Tdp1-/-;hTDP1 cells with camptothecin (screen for TDP1 inhibitors); AID 686979; chicken DT40 Tdp1-/-;hTDP1 cells + 20 nM CPT, ATP luminescence, 48 h; 420,000 compounds, 12% hits; Potency, µM (top dose mostly 46.2 µM), without a hit: top-dose activity change, negative = growth inhibition, hits mostly inhibitors; note: % is set by controls: 0 for no effect and ±100 for the full control effect; nearly all actives have a fitted effect of over 55% in size
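Chicken DT40 Tdp1-/- cells stably complemented with human TDP1 were seeded at 400 cells/well in medium containing 20 nM camptothecin, exposed to pin-transferred compounds, and grown at 37 °C for at least 48 hr. Viability was read as ATP luminescence.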
TDP1 cell noCPT: qHTS for Inhibitors of human tyrosyl-DNA phosphodiesterase 1 (TDP1): qHTS in cells in absence of CPT. Potency, µM (top dose mostly 46.2 µM), without a hit: at the top dose activity change, negative = growth inhibition, most hits filed as inhibitors. DT40 Tdp1-/- hTDP1 cells, no CPT, ATP luminescence, 48 h. 420,000 compounds, 15% hits; note: % is set by controls: 0 for no effect and ±100 for the full control effect; nearly all actives have a fitted effect of over 55% in size
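No-CPT arm: Tdp1-/-;hTDP1 DT40 cells (400/well) plus compounds, incubated ≥48 hr at 37 °C. Readout CellTiter-Glo luminescence.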
Starred values were filed as active, the others as inactive; u = inconclusive; x = no result given. Compounds with a hit are over-represented: about 17% of the library has one in this group of screens. Calls come from the whole dose curve; as a rule, active = well fitted curve in the direction sought with a large enough effect; inconclusive = small, poorly fitted or top-dose-only effect, or another doubt; inactive = no such curve, though single readings can be large; an effect the other way counts as inactive or inconclusive. Potency is the fitted concentration of half-maximal effect.

SMILES	TGFb inhibitor	HepG2 tox	HT1080-NT tox	HT1080 IDH1KD tx	TDP1 cell CPT	TDP1 cell noCPT
COc1ccc(C(=O)NCCCN2CCN(CCCNC(=O)c3ccc(OC)c(OC)c3)CC2)cc1OC	7.2%	-2.6%	10.5%	13.9%	23.1%	-19.7%
Cc1ccc(NC(=O)c2cc(-c3cccs3)nc3ccccc23)c(C)c1	-31.4%	-19.2%	x	x	-28.4%	u
Cc1[nH]c(C)c(C(=O)/C=C/c2ccc([N+](=O)[O-])cc2)c1C	u	-41.6%	u	11.6µM*	16.4µM*	23.1µM*
Cc1ccc(-c2nn3c(-c4ccccc4)nnc3o2)cc1	10.0%	0.6%	28.7%	11.7%	u	u
C/C=C(/CCC1NCCc2c1[nH]c1ccccc21)[Si](C)(C)C (stereo not drawn)	u	-95.4%	u	u	3.26µM*	2.91µM*
COC(=O)c1ccccc1NC(=O)Cn1c(=O)n(-c2ccc(C)cc2)c(=O)c2ccccc21	-35.1%	-3.3%	x	x	0.82µM*	0.92µM*
Nc1sc(-c2ccccc2)cc1C(=O)N1CCN(c2ccccc2)CC1	x	x	-27.1%	-2.2%	u	u
CCC(=O)Nc1nc2ccc3nc(C)sc3c2s1	-4.4%	2.6%	-0.7%	7.4%	u	20.6µM*
N#Cc1nc(-c2ccc(COc3ccccc3)o2)oc1NCc1ccccc1	u	-60.7%	x	x	u	u
C=C1C(=O)[C@]23C[C@H]1CC[C@H]2[C@]1(C)[C@@H](O)CC[C@@](C)(C(=O)O)[C@H]1C[C@@H]3O	8.91µM*	-89.1%	u	u	2.31µM*	2.91µM*
C[C@]12c3[nH]c4ccc(Cl)cc4c3CCN1C(=O)[C@@H](CC(=O)NCc1ccco1)C[C@@H]2C(=O)N1CCCCC1	u	-14.1%	-11.0%	u	6.51µM*	5.8µM*
CCN1C(=O)/C(=C/C=C2/Sc3ccccc3N2CCO)SC1=S	-10.0%	-0.4%	14.1%	-1.8%	u	u
COc1ccc(CNC(=O)C(c2ccc(C)o2)N(Cc2cccs2)C(=O)Cc2cccs2)cc1 (stereo not drawn)	0.0%	-16.3%	u	-22.3%	29.1µM*	u
Nc1ccn([C@@H]2O[C@H](C(=O)N3CCN(c4ccc(Cl)cn4)CC3)[C@@H](O)[C@H]2O)c(=O)n1	3.1%	8.0%	28.8%	16.4%	1.0%	16.2%
COc1cc2c(cc1OC)CN(C(=O)c1ccc(OC)c([N+](=O)[O-])c1)CC2	25.0%	2.7%	4.6%	-0.5%	-17.2%	u
CCn1c(=O)c(CCC(=O)NCCN2CCOCC2)c(C)c2c(C)nn(-c3cccc(C)c3)c21	5.9%	-7.4%	-0.5%	-0.6%	u	16.4µM*
NC(=O)N/N=C/c1ccc(-c2cccc(C(F)(F)F)c2)o1	-20.2%	-24.3%	-13.4%	-4.5%	-2.6%	-2.0%
O=C1CN(S(=O)(=O)c2cc(C(F)(F)F)ccc2Cl)CCN1	-1.3%	-2.3%	0.0%	11.1%	0.5%	4.2%
CCC(=O)Nc1cccc(NC(=S)NC(=O)c2ccc(Cl)cc2)c1	u	-16.9%	-8.2%	-2.6%	18.4µM*	14.6µM*
COc1ccc(Oc2ccc3c(C(F)(F)F)cc(C(F)(F)F)nc3n2)cc1	-5.6%	-5.8%	-20.4%	3.1%	-24.3%	-1.7%
CCOC(=O)c1c(NC(=O)COC(=O)/C=C/c2ccccc2)sc(C(=O)NC)c1C	9.4%	-0.3%	2.9%	9.6%	1.4%	-9.3%
O=C(O)c1c(-c2ccccc2)oc2ccc(O)cc12	-0.7%	-9.2%	7.8%	0.0%	14.7%	-2.0%
Fc1cnc(Cl)nc1NC1CCCCC1	5.9%	5.7%	-8.1%	-3.3%	u	u
N#Cc1ccc(NC(=O)Cn2c3[n+](c4ccc(C(F)(F)F)cc42)CCCCC3)cc1	0.6%	-8.3%	9.4%	4.5%	u	u
CC1CCOC2(O1)C(=O)Nc1ccccc12 (stereo not drawn)	-6.4%	-14.6%	0.0%	7.8%	1.8%	6.8%
SMILES	TGFb inhibitor	HepG2 tox	HT1080-NT tox	HT1080 IDH1KD tx	TDP1 cell CPT	TDP1 cell noCPT
COC(=O)C1OC(=O)C2OC23[C@]2(C)C(O)CC4C(C)(C)C(OC(C)=O)CC(OC(C)=O)[C@@]4(C)C2CC[C@@]13C (stereo partly drawn)	x	x	x	x	-0.1%	4.2%
Cc1ccc(C)c(C(=O)Nc2cc(C)nn2-c2nc(C)cc(C)n2)c1	-4.0%	-18.2%	-10.9%	-6.1%	3.26µM*	5.17µM*
COc1ccc(CCC(=O)NCCS(=O)(=O)N2CCN(c3ccccc3)CC2)cc1	1.1%	-15.8%	-1.5%	-7.7%	u	u
COc1ccc(-c2csc(N3CCN(c4cc5c(cc4Cl)nc(-c4ccncc4)n5CCOCCO)CC3)n2)cc1	-25.2%	-1.7%	-1.8%	-1.2%	11.6µM*	u
CC(=O)N1CCC2(CCCN(c3cccc(-c4ccccc4)c3)C2)CC1	x	x	x	x	16.4µM*	u
CCC(=O)c1ccc(OCC(=O)Nc2ccc3c(c2)OCCO3)cc1	12.3%	-5.4%	-4.7%	-3.0%	-19.0%	11.6µM*
Clc1ccc(-c2nc3ccc(Br)cn3c2Cc2cccc(Cl)c2)cc1	u	-4.9%	u	14.6µM*	u	u
Cn1c(N)c(C(=O)CSc2nn(-c3ccc(F)cc3)c(=S)s2)c(=O)n(C)c1=O	-13.4%	-1.3%	3.7%	1.6%	20.6µM*	23.1µM*
O=C(CN1CCN(c2ccccn2)CC1)N(c1ccccc1)c1ccc2ccccc2c1	u	-46.8%	-1.9%	-2.9%	16.4µM*	18.4µM*
